Measurements reported in PubChem BioAssay (NCI).
This is part of a sample that, as a whole, favours compounds with a hit. Of some 83,000 tested, about 20% had one in any assay.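 Testing used 96-well plates and a 48-hour single-concentration exposure. Example: -40 means 40% of the starting cells died.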 A number with no mark means an inactive call. Activity calls are given as the source filed them. Rule for the calls: active = growth percent below 10; inactive = the rest.

Legend:
Test in all cases: NCI-60 one-dose screen, 48 h (100 = growth as untreated, 0 = no growth, -100 = all killed)
Conditions in all cases: 10 µM unless noted
HCT-15 colon = tested on: HCT-15 colon
HT29 colon = tested on: HT29 colon
SNB-75 CNS = tested on: SNB-75 CNS
SNB-19 CNS = tested on: SNB-19 CNS
U251 CNS = tested on: U251 CNS
PC-3 prostate = tested on: PC-3 prostate
SK-MEL-5 melanoma = tested on: SK-MEL-5 melanoma
UACC-62 melanoma = tested on: UACC-62 melanoma
LOX IMVI melanoma = tested on: LOX IMVI melanoma
SK-MEL-28 melanoma = tested on: SK-MEL-28 melanoma
EKVX NSCLC = tested on: EKVX NSCLC
SN12C renal = tested on: SN12C renal
UO-31 renal = tested on: UO-31 renal
TK-10 renal = tested on: TK-10 renal
ACHN renal = tested on: ACHN renal
CAKI-1 renal = tested on: CAKI-1 renal
A498 renal = tested on: A498 renal
CCRF-CEM leukemia = tested on: CCRF-CEM leukemia
MOLT-4 leukemia = tested on: MOLT-4 leukemia
SK-MEL-2 melanoma = tested on: SK-MEL-2 melanoma

SMILES	growth (HCT-15 colon)	growth (HT29 colon)	growth (SNB-75 CNS)	growth (SNB-19 CNS)	growth (U251 CNS)	growth (PC-3 prostate)	growth (SK-MEL-5 melanoma)	growth (UACC-62 melanoma)	growth (LOX IMVI melanoma)	growth (SK-MEL-28 melanoma)	growth (EKVX NSCLC)	growth (SN12C renal)	growth (UO-31 renal)	growth (TK-10 renal)	growth (ACHN renal)	growth (CAKI-1 renal)	growth (A498 renal)	growth (CCRF-CEM leukemia)	growth (MOLT-4 leukemia)	growth (SK-MEL-2 melanoma)
CCc1ccc2c(c1)N(CCO)C1=C(C(=O)OC1)C2c1cccc(Br)c1 (configuration not stated)	26.3%	3.88% (active)	2.55% (active)	37.9%	24%	30.1%	33.2%	35.5%	42.2%	49%	47.4%	53.5%	34%	45.4%	47.4%	26.1%	2.81% (active)	11.9%	19.3%	
Brc1cccc(-n2ncc3c(Nc4ccc(-c5nnc(-c6ccccc6)o5)cc4)ncnc32)c1	101%	106%	92.3%	102%	103%	95.1%	98.7%	93.3%	93.3%	112%	102%	97.8%	75.9%	120%	96.7%	90.4%	109%	118%	108%	
O=C(Cc1ccc(Nc2ccnc(C(F)(F)F)c2)cc1)N/N=C/c1ccccc1O	14.6%	75.4%	30.8%	31.1%	23.8%	71.1%	10.8%	10.8%	9.12% (active)	106%	25.7%	36.1%	0.112% (active)	22.7%	4.09% (active)	32.3%	145%		64.4%	
COc1cc(Cn2c(-c3ccccc3)cc3c2-c2oncc2CC3)cc(OC)c1OC	27.6%	4.59% (active)	-17.3% (active)	44.5%	24.1%	20.6%	18.4%	47.5%	39.4%	49.7%	38.3%	49.3%	4.35% (active)	47.1%	48.2%	0% (active)	2.81% (active)	16.9%	14.1%	
COc1cc(Nc2ccnc3ccc(Br)cc23)cc(OC)c1OC	30.6%	14.2%	-4.34% (active)	32.9%	18.6%	26.7%	8.82% (active)	30.4%	32%	58.3%	53.4%	41.5%	40.2%	56.8%	37.6%	31.9%		32.8%	32.1%	
CCOC(=O)C(Nc1ccccc1)C(=O)OCC	98.9%	106%	85%	105%	109%	88.1%	102%	104%	93.5%	111%	108%	99.3%	74.8%	107%	99.3%	105%	126%	111%	83%	
Oc1[nH]c2ccccc2c1/C=c1/ccc2c(c1)N=C(c1ccc(C(F)(F)F)cc1)N=2	44.5%	37.9%	48.7%	61.6%	32.5%	32.5%	69.9%	47.2%	43.4%	52.8%	51.1%	63.7%	73.1%	75.5%	58.7%	32.8%	35%	8.28% (active)	35.5%	
CCCCN(CCCC)CCC(=O)c1ccc(OC)c2ccccc12	99.7%	98%	97.7%	87%	86.7%	84.7%	101%	93.5%	78.9%	154%	92.8%	94.9%	57.9%	97.8%	92.3%	52.1%		35.7%	28.6%	
CS(=O)(=O)Nc1cc(-c2cc3ncc(C#N)c(Nc4ccc(Oc5ccccc5)c(Cl)c4)c3s2)cnc1Cl	37.2%	57.6%	39.2%	62.8%	44.6%	45.5%	52.5%	22%	25.9%	62.3%	58.1%	45.7%	22.6%	45.4%	39.2%	19.4%	-15.2% (active)	38.3%	36.9%	
CC(C)N=C1CCCC1C(=S)SSC(=S)C1CCCC1=NC(C)C (configuration not stated)	54.6%	79.1%	74.3%	83.5%	50.3%	47.4%	81.6%	75%	50.9%	81%		58.1%		109%	68.4%	39.3%	83.4%	22.9%	61.2%	94.7%
OC(c1cc2c(Cl)cc(Cl)cc2c2cc(C(F)(F)F)ccc12)C1CCCCN1 (configuration not stated)	-66.8% (active)	-80.5% (active)	-91% (active)	-72.8% (active)	-93% (active)	-84% (active)	8.25% (active)	-72.4% (active)	-66.2% (active)	-75.4% (active)		-79.1% (active)	-87.6% (active)	-87.7% (active)		-62.5% (active)		-54.7% (active)	-62.6% (active)	-65.3% (active)
CC(=O)OC1Oc2ccccc2-c2oc3nc(=N)n(C)c-3cc21 (configuration not stated)	104%	109%	112%	106%	113%	97.4%	108%	106%	103%	122%	122%	108%	88.6%	155%	110%		138%	77%		
CC(=O)Nc1ccc(Cl)cc1Cl	118%	103%	91.2%	97.8%	103%	308%	95.7%	96.4%	93.8%	157%	89.9%	101%	76.2%	112%	106%	73.4%	116%	145%	71.3%	
O=C(Nc1cccc(Cl)c1)Nc1cc(C(F)(F)F)ccc1Cl	9.83% (active)	4.03% (active)	18.2%	16.6%	6.86% (active)	-3.53% (active)	24.4%	-8.9% (active)	-11.8% (active)	25.5%	16%	-24.4% (active)	10.7%	16.9%	2.64% (active)	9.58% (active)	61.7%	17%	10.1%	
C=C(C)c1ccc(/C=N/NC(N)=S)cc1	96%	86.1%	104%	97.3%	93.9%	100%	95.1%	88.9%	97.4%	109%	7.97% (active)	93.3%	78.6%	103%	93.2%		98.4%	64%	75.3%	
O=C(Nc1ccc(Oc2ccc(NC(=O)Nc3ccccc3Cl)cc2)cc1)Nc1ccccc1Cl	38.9%	45.9%	58.2%	115%	24.6%	1.99% (active)	62.5%	45.9%	48.5%	-17.7% (active)	76.5%	44.1%	20.1%	75.1%	67.4%			42.4%		
